Several values for one entry are separate records, joined by “and”; a condition that tells them apart may be missing. Equal values may be shown once. About 2,000 (36%) of roughly 5,500 compounds were called active. Roughly 18% stayed inconclusive and do not appear here. Rule as the data show it: active = normalized growth mostly below about 0.91 (no sharp cut-off); inconclusive = no clear call, values can overlap the other calls; inactive = mostly above about 0.92. Some of the results follow.
Test: chemical genetic growth profiling, strain panel (AID 1159580);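 also: tested at 20 µM; growth read once vehicle control cultures reached saturation at 30 °C; 1 = growth at the plate median or of vehicle wells; lower values mean less growth of the strain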
Settings: S. cerevisiae deletion strains, growth OD

Measured: normalized growth

CC(N=C(NC#N)Nc1ccncc1)C(C)(C)C (configuration not stated)
inactive: locus YAL013W, strain DEP1, hits give low values 1.01 | locus YAL021C, strain ccr4, hits give low values 0.988 | locus YAL026C, strain drs2, hits give low values 0.997 | locus YAL030W, strain snc1, hits give low values 0.988 | locus YAL040C, strain CLN3, hits give low values 0.983 | locus YBL061C, strain skt5, hits give low values 0.986 | locus YBR009C, strain hhf1, hits give low values 1.01 | locus YBR021W, strain FUR4, hits give low values 1.02 | locus YBR023C, strain chs3, hits give low values 0.98 | locus YBR171W, strain sec66, hits give low values 0.958 | locus YBR229C, strain ROT2, hits give low values 1.01 | locus YBR231C, strain swc5, hits give low values 0.953 | locus YBR279W, strain paf1, hits give low values 0.994 | locus YCL011C, strain gbp2, hits give low values 0.989 | locus YCL016C, strain dcc1, hits give low values 1.02 | locus YCL029C, strain bik1, hits give low values 1.04 | locus YCL061C, strain MRC1 (second series), hits give low values 0.999 | locus YCL061C, strain MRC1, hits give low values 0.951 | locus YCL069W, strain vba3, hits give low values 0.989 | locus YCR088W, strain abp1, hits give low values 0.98 | locus YDL005C, strain med2, hits give low values 0.988 | locus YDL035C, strain GPR1, hits give low values 0.999 | locus YDL040C, strain nat1, hits give low values 0.979 | locus YDL074C, strain BRE1, hits give low values 1.05 | locus YDL101C, strain DUN1, hits give low values 1.01 | locus YDL134C, strain PPH21, hits give low values 1.01 | locus YDL185W, strain tfp1, hits give low values 1.02 | locus YDL192W, strain arf1, hits give low values 1.01 | locus YDR001C, strain nth1, hits give low values 0.963 | locus YDR069C, strain doa4, hits give low values 0.949 | locus YDR101C, strain arx1, hits give low values 1.01 | locus YDR137W, strain rgp1, hits give low values 0.97 | locus YDR150W, strain NUM1, hits give low values 1.02 and 1 | locus YDR159W, strain sac3, hits give low values 1.01 | locus YDR162C, strain NBP2, hits give low values 1.01 | locus YDR195W, strain ref2 0.895 | locus YDR297W, strain sur2, hits give low values 0.971 | locus YDR318W, strain mcm21, hits give low values 1.02 | locus YDR334W, strain swr1, hits give low values 0.949 | locus YDR335W, strain msn5, hits give low values 0.972 | locus YDR363W, strain ESC2, hits give low values 0.904 | locus YDR388W, hits give low values 1.02 | locus YDR392W, strain spt3, hits give low values 1.04 | locus YDR502C, strain sam2, hits give low values 1.01 | locus YEL003W, strain gim4, hits give low values 0.967 | locus YEL037C, strain rad23, hits give low values 0.998 | locus YEL061C, strain CIN8 (second series), hits give low values 0.974 | locus YEL061C, strain CIN8, hits give low values 1.01 | locus YER002W, strain NOP16, hits give low values 1 | locus YER015W, strain faa2, hits give low values 0.999 | locus YER016W, strain bim1, hits give low values 0.986 | locus YER110C, hits give low values 1.02 | locus YER111C, strain swi4, hits give low values 0.995 | locus YER155C, strain BEM2 (second series), hits give low values 0.929 | locus YER155C, strain BEM2, hits give low values 1 | locus YER167W, strain BCK2, hits give low values 0.996 | locus YFR010W, strain ubp6, hits give low values 0.964 | locus YGL078C, strain dbp3, hits give low values 1.01 | locus YGL086W, strain mad1, hits give low values 1 | locus YGL167C, strain pmr1, hits give low values 0.961 | locus YGL173C, strain kem1, hits give low values 0.97 | locus YGL227W, strain vid30, hits give low values 0.986 | locus YGL240W, strain doc1, hits give low values 0.945 | locus YGL248W, strain PDE1, hits give low values 1 | locus YGL253W, strain hxk2, hits give low values 1.01 | locus YGR078C, strain PAC10, hits give low values 1.04 and 0.982 | locus YGR135W, strain pre9, hits give low values 1.03 | locus YGR229C, strain SMI1, hits give low values 1.02 | locus YGR252W, strain gcn5, hits give low values 0.967 | locus YHR013C, strain ard1, hits give low values 0.985 | locus YHR027C, strain rpn1, hits give low values 0.979 | locus YHR030C, strain SLT2, hits give low values 1.01 | locus YHR079C, strain IRE1 (second series), hits give low values 1.02 | locus YHR094C, strain hxt1, hits give low values 1.02 | locus YHR129C, strain ARP1, hits give low values 1 | locus YHR142W, strain chs7, hits give low values 1.02 | locus YHR200W, strain rpn10, hits give low values 1.02 | locus YIL066C, strain RNR3, hits give low values 1.02 | locus YIL073C, strain SPO22, hits give low values 1.02 | locus YIL125W, strain kgd1, hits give low values 1.01 | locus YIR030C, strain dcg1, hits give low values 1.02 | locus YJL092W, strain hpr5, hits give low values 0.976 | locus YJL095W, strain BCK1 (second series), hits give low values 0.974 | locus YJL095W, strain BCK1, hits give low values 1.04 | locus YJL115W, strain asf1, hits give low values 0.971 | locus YJL129C, strain trk1, hits give low values 0.979 | locus YJL134W, strain LCB3, hits give low values 1.01 | locus YJL154C, strain vps35, hits give low values 0.972 | locus YJL164C, strain tpk1, hits give low values 1.03 | locus YJL166W, strain qcr8, hits give low values 0.922 | locus YJL168C, strain set2, hits give low values 1.02 | locus YJL187C, strain SWE1 (second series), hits give low values 1.03
